The values that follow come from PubChem BioAssay (Tox21).

Assay [1] can be described thus: A CellTox Green Cytotoxicity Assay to monitor cytotoxicity in HEK293 cells - 8 hour (AID 1224884). Further: nearly all actives have a fitted effect of over 35% in size. A digest of the protocol:
(§1)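 Tox21 screen in HEK293: membrane-impermeant cyanine dye fluoresces on binding dead-cell DNA; compound pinned 5 h post-seeding, plates held at 37 C, signal read repeatedly through 40 h.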

Assay [2] in a line: qHTS RealTime-Glo MT Cell Viability Assay in HepG2 cells - 16 hour (AID 1224885). Further: nearly all actives have a fitted effect of over 50% in size. A digest of the protocol: (§2)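 Tox21 10K library screened in qHTS format on HepG2 cells carrying RealTime-Glo reagents. Compounds were added after a 5 h preincubation, and the luminescent signal from continuous culture was measured repeatedly during 40 h treatment.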
On the technique in general: qHTS replaces the single test concentration by a dilution series.

Assay [3] in a line: qHTS RealTime-Glo MT Cell Viability Assay in HEK293 cells - 24 hour (AID 1224886). Further: top concentration of the series differs between compounds; nearly all actives have a fitted effect of over 50% in size. A digest of the protocol: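 Luminescence generated by NanoLuc from substrate produced by living HEK293 cells served as the viability signal. Each value reflects the reading at its stated time point during continuous 40 h compound exposure at 37 C.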
The nature of assay [4]: qHTS RealTime-Glo MT Cell Viability Assay in HEK293 cells - 8 hour (AID 1224887). Further: top concentration of the series differs between compounds; nearly all actives have a fitted effect of over 50% in size. A digest of the protocol:
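HEK293 + NanoLuc + prosubstrate, 600 cells/well; 5 h, 37 C/5% CO2; compound 23 nL in DMSO by pintool; 37 C; luminescence read at 0, 8, 16, 24, 32 and 40 h time points.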

Assay [5] can be described thus: A CellTox Green Cytotoxicity Assay to monitor cytotoxicity in HEK293 cells - 16 hour (AID 1224888). Further: nearly all actives have a fitted effect of over 35% in size. A digest of the protocol: as §1
Assay [6] in a line: qHTS RealTime-Glo MT Cell Viability Assay in HepG2 cells - 0 hour (AID 1224889). Further: nearly all actives have a fitted effect of over 50% in size. A digest of the protocol:
as §2

The nature of assay [7]: A CellTox Green Cytotoxicity Assay to monitor cytotoxicity in HepG2 cells - 8 hour (AID 1224890). Further: nearly all actives have a fitted effect of over 45% in size. A digest of the protocol:
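Measurements at 0, 8, 16, 24, 32 and 40 h of treatment captured CellTox Green fluorescence in HepG2 cells that had been co-plated with reagent and preincubated 5 h at 37 C/5% CO2.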

The nature of assay [8]: qHTS assay to identify small molecule antagonists of the estrogen receptor alpha (ER-alpha) signaling pathway using the BG1 cell line in the presence of 0.1 nM 17-beta-estradiol - cell viability counter screen (AID 1259241). Further: nearly all actives have a fitted effect of over 40% in size. A digest of the protocol:
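Estradiol-stimulated (0.1 nM) VM7Luc4E2 cells exposed to compounds 22 hr; viability measured by fluorescence of cleaved CellTiter-Fluor substrate after 30 min.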

Assay [9] is described as follows: qHTS assay to identify small molecule antagonists of the androgen receptor (AR) signaling pathway using the MDA cell line in the presence of 0.5 nM R1881 - cell viability counter screen (AID 1259242). Further: nearly all actives have a fitted effect of over 45% in size. A digest of the protocol:
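Concentration-response screen of compounds for toxicity in MDA-kb2 reporter cells: 16 hr at 37C with 0.5 nM R1881, endpoint live-cell protease fluorescence measured in the reporter wells.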

The target of assay [10] is Androgen receptor (Homo sapiens) (UniProt P10275). The assay can be described thus: qHTS assay to identify small molecule antagonists of the androgen receptor (AR) signaling pathway using the MDA cell line in the presence of 0.5 nM R1881 (AID 1259243). Further: nearly all actives have a fitted effect of over 50% in size. A digest of the protocol: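 With R1881 held at 0.5 nM (final), compound effects on MMTV-luciferase expression in MDA-kb2 cells were scored by luminescence after a 16 hr, 37C incubation.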
Androgen receptor (Homo sapiens), sequence (P10275 whole entry, looked up): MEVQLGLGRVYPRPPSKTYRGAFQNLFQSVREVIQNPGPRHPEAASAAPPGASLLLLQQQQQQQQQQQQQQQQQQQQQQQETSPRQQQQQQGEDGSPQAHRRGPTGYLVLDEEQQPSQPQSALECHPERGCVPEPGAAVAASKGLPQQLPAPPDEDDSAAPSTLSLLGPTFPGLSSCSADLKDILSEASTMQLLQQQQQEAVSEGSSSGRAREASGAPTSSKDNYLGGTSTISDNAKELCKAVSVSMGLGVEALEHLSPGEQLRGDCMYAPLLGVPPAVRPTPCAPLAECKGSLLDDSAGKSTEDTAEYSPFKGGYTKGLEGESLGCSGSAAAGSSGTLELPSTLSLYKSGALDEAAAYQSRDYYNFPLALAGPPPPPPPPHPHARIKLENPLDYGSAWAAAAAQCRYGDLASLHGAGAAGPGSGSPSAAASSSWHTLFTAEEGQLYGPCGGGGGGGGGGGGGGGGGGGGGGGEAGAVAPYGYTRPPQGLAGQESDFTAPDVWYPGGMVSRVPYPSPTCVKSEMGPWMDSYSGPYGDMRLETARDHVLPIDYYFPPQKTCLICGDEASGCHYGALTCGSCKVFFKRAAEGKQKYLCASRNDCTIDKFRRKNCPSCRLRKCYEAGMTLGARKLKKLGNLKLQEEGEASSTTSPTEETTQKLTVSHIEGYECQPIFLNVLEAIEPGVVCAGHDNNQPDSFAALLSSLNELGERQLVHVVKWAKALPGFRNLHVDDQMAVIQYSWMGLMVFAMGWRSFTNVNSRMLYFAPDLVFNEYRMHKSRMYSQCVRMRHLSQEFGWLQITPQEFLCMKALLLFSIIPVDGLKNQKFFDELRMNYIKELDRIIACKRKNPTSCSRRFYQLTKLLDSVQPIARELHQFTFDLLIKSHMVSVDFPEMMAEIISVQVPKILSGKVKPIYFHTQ

For assay [11], the target named is Estrogen receptor (Homo sapiens) (UniProt P03372). Nature of the assay: qHTS assay to identify small molecule antagonists of the estrogen receptor alpha (ER-alpha) signaling pathway using the BG1 cell line in the presence of 0.1 nM 17-beta-estradiol (AID 1259244). Further: nearly all actives have a fitted effect of over 50% in size. A digest of the protocol: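 Compounds were tested against 0.1 nM (final) 17beta-estradiol in VM7Luc4E2 cells, which express full-length ER-alpha and an ERE-luciferase reporter; luminescence was recorded following 22 h exposure.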
Estrogen receptor (Homo sapiens), sequence (P03372 whole entry, looked up): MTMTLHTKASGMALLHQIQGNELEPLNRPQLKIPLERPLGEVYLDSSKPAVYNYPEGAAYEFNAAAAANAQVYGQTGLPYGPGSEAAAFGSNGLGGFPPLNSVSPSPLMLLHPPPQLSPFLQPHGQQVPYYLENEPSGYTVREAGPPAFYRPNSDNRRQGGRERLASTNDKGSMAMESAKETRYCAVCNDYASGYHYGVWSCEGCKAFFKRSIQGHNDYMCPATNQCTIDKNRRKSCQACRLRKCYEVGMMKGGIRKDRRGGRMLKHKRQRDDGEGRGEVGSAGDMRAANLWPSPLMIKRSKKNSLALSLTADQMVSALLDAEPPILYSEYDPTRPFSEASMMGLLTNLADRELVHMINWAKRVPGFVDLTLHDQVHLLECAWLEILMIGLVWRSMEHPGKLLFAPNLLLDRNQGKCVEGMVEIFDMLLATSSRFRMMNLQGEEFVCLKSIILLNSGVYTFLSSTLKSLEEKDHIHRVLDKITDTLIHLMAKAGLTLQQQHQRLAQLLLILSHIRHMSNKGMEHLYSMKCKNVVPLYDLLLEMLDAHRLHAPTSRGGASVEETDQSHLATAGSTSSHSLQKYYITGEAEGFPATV

Assay [12] in a line: qHTS assay to identify small molecule HDAC inhibitors (AID 1259364).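 Further: wild-type HCT-116 cells with endogenous class I/II HDAC activity; top concentration of the series differs between compounds; nearly all actives have a fitted effect of over 45% in size.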 A digest of the protocol: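 Screening used wild-type human colon HCT-116 cells incubated overnight, dosed with compounds for 2 hours, and assayed with a homogeneous luminogenic HDAC I/II reagent for 30 minutes at room temperature.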
Assay [13] in a line: qHTS assay to identify small molecule HDAC inhibitors - cell viability counter screen (AID 1259365). A digest of the protocol: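 After overnight seeding at 1,500 cells per well, wild-type HCT-116 cultures took up compounds in DMSO for 2hr at 37 C. Viable cell content came from luminescence with CellTiter-Glo.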
Assay [14] in a line: qHTS assay to identify small molecule agonists of the sonic hedgehog signaling (Shh) pathway - cell viability counter screen (AID 1259366). Further: nearly all actives have a fitted effect of over 50% in size. A digest of the protocol:
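Same-well cytotoxicity read. Gli1-Luc reporter 3T3 cells; compounds 24hr, 37C/5% CO2; CellTiter-Fluor fluorescence.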

Assay [15] can be described thus: qHTS assay to identify small molecule antagonists of the sonic hedgehog signaling (Shh) pathway - cell viability counter screen (AID 1259367). Further: nearly all actives have a fitted effect of over 55% in size. Further: potency means the concentration at half of the fitted maximal effect. A digest of the protocol:
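CellTiter-Fluor signal in conditioned medium-stimulated 3T3 Gli1-Luc cells, 23 hr compound exposure, 37C.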

Assay [16] is described as follows: qHTS assay to identify small molecule agonists of the sonic hedgehog signaling (Shh) pathway (AID 1259368; calls by dose curve;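 further: NIH/3T3-derived 3T3Gli1-Luc cells carrying a stable Gli1-driven firefly luciferase reporter; series mostly up to about 92 µM; nearly all actives have a fitted effect of over 15% in size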). A digest of the protocol:
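Hedgehog pathway agonism scored by increased firefly luciferase luminescence in 3T3Gli1-Luc cells treated 24 hr at 37 C; detection used a 30 min room-temperature reagent incubation.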

Assay [17] is described as follows: qHTS assay to identify small molecule antagonists of the sonic hedgehog signaling (Shh) pathway (AID 1259369; calls by dose curve; further: nearly all actives have a fitted effect of over 45% in size; further: potency means the concentration at half of the fitted maximal effect). A digest of the protocol:
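NIH/3T3 stable Gli1-Luc clone, 2,000 cells/well, 4hr settle; cpd + conditioned medium 24hr; Luc reagent 30min RT; luminescence.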

The target in assay [18] is Estrogen receptor beta (Homo sapiens) (UniProt Q92731). Nature of the assay: qHTS assay to identify small molecule agonists of the estrogen receptor beta (ER-beta) signaling pathway (AID 1259377; active means well fitted activation curve with a large enough effect in the signal ratio in the repeat runs, not every such curve was filed as active; the % refers to the signal ratio). A digest of the protocol:
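Read-out: beta-lactamase FRET fluorescence. Cell line: ER-beta-UAS-bla HEK293T in 2% charcoal-stripped FBS. Exposure: 16 hr at 37C. Substrate step: 2 h at room temperature.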

For assay [19] the target is unchanged. Nature of the assay: qHTS assay to identify small molecule antagonists of the estrogen receptor beta (ER-beta) signaling pathway (AID 1259378; active means well fitted inhibition curve with a large enough effect in the signal ratio in the repeat runs, not every such curve was filed as active; the % refers to the signal ratio). A digest of the protocol:
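Antagonist mode: compounds added to beta-lactamase reporter HEK293T ER-beta-UAS cells stimulated with E2 (1nM final), 16 hr at 37C. LiveBLAzer B/G FRET substrate, 2 hours room temperature, fluorescence read-out.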

A number with no mark means an inactive call. Results filed as inconclusive are left out. Calls of active or inactive are those of the source. Unless noted, the call rests on the fitted dose curve; in most records, active means well fitted curve in the direction sought with a large enough effect in the repeat runs; inconclusive means weak or mixed curves; inactive means no such curve, though single readings can be large; an effect the other way counts as inactive or inconclusive.
On the % scale 0 is the no-effect control and ±100 the full control effect.

Estrogen receptor beta (Homo sapiens), sequence (Q92731 whole entry, looked up): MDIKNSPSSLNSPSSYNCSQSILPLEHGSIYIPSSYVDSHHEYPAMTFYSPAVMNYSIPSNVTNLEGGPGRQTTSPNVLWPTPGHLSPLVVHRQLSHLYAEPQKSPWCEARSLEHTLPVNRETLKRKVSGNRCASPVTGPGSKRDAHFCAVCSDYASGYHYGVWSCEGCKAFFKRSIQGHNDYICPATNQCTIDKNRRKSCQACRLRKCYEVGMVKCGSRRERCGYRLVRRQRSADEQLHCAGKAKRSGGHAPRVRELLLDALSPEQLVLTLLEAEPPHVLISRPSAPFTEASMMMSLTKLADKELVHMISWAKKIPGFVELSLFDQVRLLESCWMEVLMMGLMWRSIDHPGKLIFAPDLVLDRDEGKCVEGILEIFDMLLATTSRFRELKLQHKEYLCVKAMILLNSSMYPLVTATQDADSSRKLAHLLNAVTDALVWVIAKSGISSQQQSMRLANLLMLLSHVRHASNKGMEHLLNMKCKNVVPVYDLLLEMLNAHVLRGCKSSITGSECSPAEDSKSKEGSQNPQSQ

As for `CCC(=O)OC/C=C(\C)CCC=C(C)C`, the Potency entry in assay [1], in assay [2], in assay [3], in assay [4], in assay [5] and in assay [6] was “inactive” in each case. For the same molecule, the Potency entry in [7], in [8], in assay [9], in assay [10], in assay [11] and in [12] was “inactive” throughout. Besides, the Potency entry in [13], in assay [14], in [15], in assay [16] and in assay [17] was “inactive” throughout.
As to `O=C1OCc2ccccc21`, the Potency entry in [1], in [2], in [3], in [4], in assay [5] and in [6] was “inactive” throughout. Also, the Potency result in [7], in assay [8], in assay [9], in assay [10], in assay [11] and in assay [12] was “inactive” in each case. Also, the Potency entry in assay [13], in assay [14], in assay [15], in assay [16], in assay [17] and in [19] was “inactive” each time. The call in assay [18] was inactive.
Turning to `SC1CCCCC1`, the Potency entry in assay [1], in assay [2], in [3], in assay [4], in [5] and in assay [6] was “inactive” each time. In addition, the Potency entry in [7], in assay [8], in [9], in assay [12], in [13] and in assay [14] was “inactive” in each case. The Potency entry in assay [15], in [16], in [17] and in [19] was “inactive” throughout. Besides, the outcome in [18] was inactive.
Regarding `CCc1c(C)cc(N)c(CC)c1N`, the Potency result in assay [1], in assay [2], in [3], in assay [4], in [5] and in assay [6] was “inactive” throughout. Also, the Potency result in assay [7], in [8], in assay [9], in assay [10], in assay [11] and in assay [12] was “inactive” throughout. Also, the Potency result in assay [13], in assay [14], in assay [15], in [16], in assay [17] and in [19] was “inactive” each time. The call in assay [18] was inactive.
In the case of `c1ccc(-c2ccccc2-c2ccccc2)cc1`, the Potency result in [1], in assay [2], in assay [3], in assay [4], in assay [5] and in assay [6] was “inactive” each time. Moreover, the Potency entry in assay [7], in [8], in assay [9], in assay [12], in [13] and in assay [16] was “inactive” each time. In addition, the results for the Potency in [15] and in [17] were 43.3 µM (active) and 15.4 µM (active), respectively.
For the molecule `CN1CCN(C)CC1`, the Potency entry in assay [1], in assay [2], in assay [3], in [4], in [5] and in assay [6] was “inactive” each time. The Potency result in assay [7], in assay [8], in assay [9], in assay [10], in assay [11] and in [12] was “inactive” throughout. Further, the Potency result in assay [13], in [15] and in assay [16] was “inactive” each time. Further, in assay [18], the molecule was classed as inactive.
Turning to `CCCCNc1ccc(NCCCC)c2c1C(=O)c1ccccc1C2=O`, the cytotoxicity increase is 1.22% [at 15.8 µM] in assay [1] and -2.69% [at 15.8 µM] in [7]. In addition, the activity change, negative = cytotoxic in assay [2] was 0.554% [at 15.8 µM]. Further, the activity change, negative = cytotoxicity in [3] is -0.0547% [at 15.8 µM]; in assay [4] it was 3.79% [at 15.8 µM]; in [6] it was 1.94% [at 15.8 µM]; in assay [8], -14.1% [at 19 µM]. Also, the activity change in [5] is 0.839% [at 15.8 µM, stronger effect = higher value]; in assay [16] it was -0.26% [at 18.9 µM, stronger effect = higher value]. Besides, the viability change, negative = cytotoxic in assay [9] is -9.45% [at 19 µM]; in assay [14] it was -17.5% [at 19 µM]; in assay [15] it was -12.9% [at 19 µM]. Also, the activity, negative = inhibition in assay [10] is -3.08% [at 19 µM]; in assay [19], 17.4% [at 19 µM]. Moreover, the activity change, negative = inhibition in assay [11] was 2.76% [at 19 µM]; in assay [17] it was -20.1% [at 19 µM]. Also, the activation in [18] is -2.22% [at 19 µM].
